# Cycloheximide cs: affects cycloheximide protein synthesis inhibition readout, counter-screen | cell reporter, cycloheximide protein synthesis inhibition counterscreen | AID 2314 | hit rate 12% among 300,000 | max response, %; in the data active means max response mostly above about 13%, no sharp cut-off; inactive means mostly below about 14%; further: read at 38.3 µM for the half of the compounds with a filed dose; 0% is about no effect
# Shiga toxin inh: Shiga toxin inhibition; Vero cells, Shiga toxin protein synthesis inhibition reporter; inhibition, % at 38.7 µM; hit rate 9.2% among 290,000; AID 2315; in the data active means inhibition mostly above about 28%, no sharp cut-off; inactive means mostly below about 43%; further: 0% is about no effect
# NS1 function inh: inhibitors of influenza NS1 protein function; hit rate 0.4% among 270,000; Potency, µM (highest dose often 46.1 µM), inactives show at the highest dose activity, positive = more growth; AID 2326; calls by dose curve; further: potency means the concentration at half of the fitted maximal effect; actives are rising curves; nearly all actives have a fitted effect of over 50% in size
#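 A cell-based growth assay was used: compounds that relieve NS1-induced slow growth of budding yeast raise OD600. Assay medium was yeast nitrogen base with ammonium sulphate and -URA supplement, pH 6.0, with 2% galactose.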
# Pf growth 48h: P. falciparum growth inhibition at 48 hours (one generation) | P. falciparum luciferase growth in erythrocytes, 48 h | Potency, µM (titrated, usually from 28.7 µM), for the others: at the highest dose activity change, negative = inhibition, most hits filed as inhibitors | hit rate 5.9% among 310,000 | AID 504832; further: potency means the concentration at half of the fitted maximal effect; on the % scale 0 is the no-effect control and ±100 the full control effect
#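 First compound was added to culture medium, then infected red cells at 0.1% parasitemia and 2% hematocrit (final). After incubation at 37 C under 5% CO2, luciferase detection reagent was dispensed and light output recorded.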
# Pf growth 96h: P. falciparum growth inhibition at 96 hour, primary screen for plastid delayed-death inhibitors; AID 504834; hit rate 6.9% among 320,000; Potency, µM (series often up to 28.7 µM), without a hit: at the top dose activity change, negative = inhibition, most hits filed as inhibitors; P. falciparum luciferase reporter growth, 96 h; further: potency means the concentration at half of the fitted maximal effect; on the % scale 0 is the no-effect control and ±100 the full control effect
#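 Delayed-death screen, second-generation endpoint: infected erythrocytes, 2% hematocrit, 0.05% parasitemia final; 96 hours at 37 C, 5% CO2; luciferase detection reagent; luminescence decrease equals reduced growth.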
# SARS PLpro yeast: inhibitors of SARS-CoV papain-like protease in yeast; hit rate 0.19% among 330,000; AID 485353; S. cerevisiae expressing SARS-CoV PLpro, growth rescue; Potency, µM (series often up to 32.9 µM), without a hit: at the top dose activity, positive = growth rescue, actives largely listed as activators; calls by dose curve; further: potency means the concentration at half of the fitted maximal effect; 0% is about no effect; nearly all actives have a fitted effect of over 55% in size
# The depositor's hits bear a star; ? = inconclusive; . = no result given; [ ] = dose if it differs, or a comment. An excerpt weighted towards active compounds, which were near 21% of everything screened. Unless noted, the call rests on the fitted dose curve; in most records, active means well fitted inhibition curve with a large enough effect; inconclusive means small, poorly fitted or top-dose-only effect, or another doubt; inactive means no such curve, though single readings can be large or run the other way.
SMILES,Cycloheximide cs,Shiga toxin inh,NS1 function inh,Pf growth 48h,Pf growth 96h,SARS PLpro yeast
CCN(CC(O)COCc1ccc(Cl)cc1)C1CCCCC1 (stereo not given),-8,-6,-2%,10µM*,?,0%
COC(=O)c1ccccc1NC(=O)CCCn1nc([N+](=O)[O-])c(Br)c1C,4,23,.,11%,-18%,-1%
Cc1c(C)n(CCN(C)C)c2ncnc(NCc3ccccc3)c12,-3,3,-1%,-4%[0.00184 µM],4%,1%
COc1ccc(CNC(=O)CSc2nc3ccc(OC)cc3[nH]2)cc1,1,-2,-6%,-5%,13%,1%
Cc1nn2cc(-c3ccccc3)nc2s1,32*,59,-52%,180%,14%[5.75 µM],-1%
CCN1CCc2c(C#N)c(N3CCCCC3)nc(NCc3ccccc3)c2C1,-2,5,-12%,?,2.6µM*,.
Cc1ccc(-c2noc(CN3CCOCC3)n2)cc1,39*,76*,2%,87%,53%,8%
C1=CC(c2cc3ccccc3o2)OC(CCc2ccccc2)C1 (stereo not given),9,-2,-2%,11%,?,-4%
COc1ccc(C(=O)Nc2nnc(-c3ccccc3)s2)cc1,12,4,10%,104%,39%,2%
CN(C(=O)Cc1c(C(=O)O)n(C)c2ccccc12)c1cccc(C(F)(F)F)c1,-1,-3,4%,26%,41%,-1%
COC(=O)[C@H](CC(C)C)NC(=O)Cn1cnc2c(SC)nc(N)nc21,.,.,.,.,.,12%
CCCc1nc2ccccc2c(C(=O)OCC(=O)N2CCc3ccccc32)c1CC,-8,-7,-27%,?,8.3µM*,-4%
O=C(N/N=C/c1ccco1)c1ccc(OCc2ccccc2)cc1,11*,1,-6%,?,-43%,0%
O=C(Cn1c(=O)c2cccn2c2ccccc21)NCCc1ccccc1,-3,7,20%,11%,?,3%
COc1ccc(NC(=O)Nc2nnc(C(C)C)s2)cc1,42*,62*,-1%,84%,4%,6%
COc1ccc(-c2csc(NC(=O)CN3C(=O)CCC3=O)n2)c(OC)c1,-3,-11,-10%,20%,71%,23%
COC(=O)c1cnn(-c2ccccc2)c1N,10,33,10%,23%,4%,-2%
CCCCc1ccc(NC(=S)N2CCC(O)CC2)cc1,19,32,9%,9%,412%,-1%
O=S(=O)(c1ccc(Cl)cc1)N1CCN=C1SCc1ccc(Cl)c(Cl)c1,-2,-6,-5%,17%,?,-14%
CC(NCc1ccccc1)c1ccccc1O (stereo not given),-3,-2,5%,1.7µM*,10µM*,1%
COc1cccc(-c2nn(-c3ccc(C)cc3)cc2C(=O)N(C)CC(=O)Nc2cccc(F)c2)c1,.,.,.,5.2µM*,15µM*,-10%
O=C(N/N=C/c1ccccc1Cl)c1nc2ccc([N+](=O)[O-])cc2c(=O)[nH]1,1,-15,3%,-8%,11%,-2%
S=C(Nc1ccc2c(c1)OCO2)Nc1ccccc1Cl,24*,35*,1%,142%,53%,-2%
COc1ccccc1Cc1nc(-c2cccnc2)no1,37*,55*,-4%,?,6%,-1%
Cc1ccc(S(=O)(=O)/N=C2/C=C(Sc3ncn[nH]3)C(=O)c3ccccc32)c(C)c1,19*,16,-24%,2.1µM*,-23%,-78%
SMILES,Cycloheximide cs,Shiga toxin inh,NS1 function inh,Pf growth 48h,Pf growth 96h,SARS PLpro yeast
CCOc1cccc(C(=O)NC2CCCCC2)c1,30*,101*,-8%,83%,12%,4%
CCCc1nnc(NC(=O)Nc2ccc(OC)cc2)s1,24*,39,-6%,20%,41%,-2%
C/C(=N\N=C(N)N)c1ccc(C)c(C)c1,8,-4,7%,9.3µM*,12µM*,1%
COc1cc(SC#N)ccc1N=Cc1c(C)[nH]n(-c2ccc(C)c(C)c2)c1=O,0,-8,-4%,5.2µM*,-28%,-78%
Nc1c(-c2ccc(Cl)cc2)cnn1-c1cc(C(F)(F)F)cc(C(F)(F)F)c1,-1,-9,4%,-15%,-14%,-3%
CC(=NNS(=O)(=O)c1cccc([N+](=O)[O-])c1)c1ccc(-n2ccnc2)cc1,.,.,.,.,.,-4%
CCc1ccc(C(=O)CSc2nc3ccccc3c(=O)[nH]2)cc1,14*,30,-5%,.,10µM*,-7%
COc1cc(C(=O)c2nccc3cc(OC)c(OC)cc23)c([N+](=O)[O-])cc1OC,-3,-5,.,?,?,1%
CCCCN1CCN=C1Nc1ccccc1,1,7,-2%,17%,5%,2%
Cc1ccccc1OCC(=O)OCC(=O)N1CCc2ccccc21,.,.,.,-20%,40%,0%
Clc1cccc(Cl)c1/C=C/c1nc2ccccc2[nH]1,31*,78*,-66%,?,-99%,-48%
CCN(CC)C(=O)c1ccc(N)cc1,-6,2,.,-1%,24%,1%
OC(CNCc1ccco1)Cn1c2ccccc2c2ccccc21 (stereo not given),-2,-2,-5%,2.3µM*,5%,1%
Cn1cc(Br)c(-c2cccc(NC(=O)CCC(=O)O)c2)n1,-3,-3,2%,?,3%,1%
CNC(=O)N(O)C1N(/N=C/c2ccccc2O)C(=S)SC1(C)C (stereo not given),15*,28,-3%,-9%,63%,0%
CCOc1cc(C)nc(N2CCCC(C(=O)NCc3ccccc3F)C2)n1 (stereo not given),-4,-17,-19%,2.9µM*,.,2%
COc1ccccc1CNC(=O)CSc1ccc(-c2ccncc2)nn1,1,-14,.,22%,20%,-5%
CCc1ccc(NC(=O)CN2C(=O)C(=O)N(Cc3ccccc3)C2=O)cc1,-1,-17,.,10%,43%,-2%
Cc1cnc(NC(=O)CCc2ccccc2)s1,25*,.,-5%,?,6%,-3%
O=C(c1cccs1)n1nc(-c2ccco2)nc1SCc1ccccc1,26*,41*,-84%,.,?,-2%
Cc1ccc(-n2ncc3c(N4CCCC4)ncnc32)c(C)c1,2,24,-68%,-2%,?,2%
N#C/C(=C\c1ccncc1)c1nc2ccccc2o1,29*,46,-2%,13%,4%,0%
O=C(CCCOc1ccc(Cl)cc1Cl)NN1CCOCC1,0,13,2%,15%,0%,-12%
